Screening results: PubChem BioAssay, several laboratories
Compounds with a hit are over-represented: about 4.7% of the library has one in this group of screens.
tim23-1 inh: growth inhibitors of tim23-1 mutant yeast; AID 463212; inhibition, % at 20 µM; S. cerevisiae tim23-1 growth, BacTiter-Glo luminescence, 24 h; 330,000 compounds, 1.3% hits;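 active = growth inhibition of the mutant yeast at or above 50%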;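 also: temperature-sensitive mutant grown at 25 °C; plate controls were DMSO-treated mutant yeast for no effect and medium wells lacking yeast for full effect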
tim10-1 inh: growth inhibitors of tim10-1 mutant yeast; S. cerevisiae tim10-1 ts strain growth, BacTiter-Glo, 24 h; inhibition, % at 20 µM; 330,000 compounds, 2.2% hits;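 active = inhibition of at least 40%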;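 also: mutant grown at 25 °C; 0% = DMSO wells with yeast and 100% = wells holding no yeast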
PfHsp90 set2: reduces growth (ATP signal) of yeast expressing P. falciparum Hsp90; AID 504621; S. cerevisiae expressing PfHsp90, BacTiter-Glo ATP, 48 h; yeast lacking PDR1 and PDR3 efflux regulators; inhibition, % at 9.4 µM; 310,000 compounds, 0.32% hits;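 active = every replicate shows inhibition above about 80%, whatever the replicate mean, limit read from the data; inconclusive = mean inhibition reaches the set limit but some replicate falls short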;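 also: 0% = DMSO neutral controls and 100% = 20 µM radicicol positive controls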
SKKanGAS inh: blocks kanamycin growth of S. pyogenes SKKanGAS strain | AID 1662 | BacTiter-Glo, 6 h | inhibition, % at 7.5 µM | 300,000 compounds, 1.3% hits;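 active = mean replicate score, as percent of positive control median, at least 50; inconclusive = mean below 50 but one replicate at or above 50; inactive = mean and every replicate below 50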;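 also: strain carries kanamycin resistance gene driven by streptokinase promoter and grows in 40 µg/ml kanamycin; loss of luminescence reflects streptokinase promoter inhibition or plain growth inhibition; 0% = median of DMSO wells and 100% = positive control at its reference dose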
Calb FLC: affects C. albicans growth with fluconazole; 300,000 compounds, 0.57% hits; C. albicans CaCi-2 (fluconazole-resistant clinical isolate) + fluconazole, Alamar Blue growth, 48 h; growth inhibition, % (concentration not given with the values);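 active = growth inhibition above about 58% in most replicates, limit read from the data, passing the limit was not always enough; inconclusive = exactly half the replicates above a set limit; inactive = most replicates below a set limit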;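 also: all wells also contain fluconazole at 8 µg/ml as a sub-toxic cotreatment; 0% = median of DMSO wells and 100% = median of geldanamycin control wells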
TIM10 inh: inhibits growth of TIM10 yeast strain; S. cerevisiae TIM10 strain growth, BacTiter-Glo luminescence, 24 h; inhibition, % at 10 µM; 330,000 compounds, 1.4% hits; AID 463195;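 active = inhibition of 40% or more at the single tested concentration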;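 also: wild-type TIM10 isogenic control strain grown at permissive 25 °C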
Active calls of the source: *; ? = inconclusive; . = not tested or not shown.

SMILES	tim23-1 inh	tim10-1 inh	PfHsp90 set2	SKKanGAS inh	Calb FLC	TIM10 inh
C=CCCC1(C2=CCCCC2)C(=O)NC(=O)NC1=O	.	.	9	.	.	.
O=C(N/N=C/c1c(O)n(CCC2=CCCCC2)c(=S)[nH]c1=O)c1ccccc1	26	2	0	97*	98*	16
C=C1C(=O)OC2CC(C)C3C=CC(=O)C3(C)C(O)C12 (stereo not given)	.	.	-16	.	.	.
Oc1ccc2c3c1O[C@H]1c4[nH]c5ccccc5c4C[C@@]4(O)[C@@H](C2)N(CC2CC2)CC[C@]314	-2	10	-3	.	.	6
Cc1ccc(OP(=O)(Nc2cccc(C)c2)Oc2ccc(C)cc2)cc1	27	30	-3	76*	-6	8
CCCCCCn1c(=O)c(C(=O)Nc2cccc(C)n2)c(O)c2ccccc21	4	-1	-26	-3	3	1
Oc1c(Cl)cccc1Cc1cc(Cl)cc(Cl)c1O	.	.	109*	.	.	.
CC(CC(C#N)(c1ccccc1)c1ccccc1)N1CCOCC1 (stereo not given)	.	.	4	.	.	.
CC12C(C(=O)O)C1(c1ccccc1)C2C(=O)O (stereo not given)	.	.	-4	.	.	.
CN1CCN(c2ccc(S(C)(=O)=O)cc2[N+](=O)[O-])CC1	5	7	-13	0	-13	-6
CC(C)(C)C(=O)O[C@H]1CC[C@@]2(C)C(=CC(=O)C3C2CC[C@]2(C)C(=O)[C@@H](F)CC32)C1 (stereo not given in full)	23	9	1	.	.	15
O=C(NP(=O)(N1CC1)N1CC1)c1cc(I)ccc1I	.	.	7	.	.	.
CS(=O)(=O)N1Cc2ccccc2-n2nncc2C1	.	.	-3	.	.	.
CCCCCn1c(=O)c(C(=O)Nc2cnccn2)c(O)c2ccccc21	35	7	11	81*	10	22
NCCc1ccccn1	6	5	.	-8	.	2
COc1ccc(/C=C/C(=O)c2c(O)n(CCC3=CCCCC3)c(=O)[nH]c2=O)cc1	10	7	3	58*	-2	6
COc1ccc(-[n+]2c(-c3ccccc3)cc(-c3ccc(C)cc3)cc2-c2ccccc2)cc1	4	13	9	-1	89*	18
COc1ccc(-c2cc(-c3ccccc3)[n+](C)c(-c3ccccc3)c2)cc1	18	35	12	-7	103*	34
CS(=O)(=O)CCN1CC2CCCC(C2)C1	.	.	-25	.	.	.
C=C1C(=O)O[C@@H]2C[C@@H](C)[C@@H]3C4OC4C(=O)[C@@]3(C)[C@@H](O)[C@H]12 (stereo not given in full)	28	23	10	-5	77*	22
[Cl][Pt+2][Cl].[NH-]C1CCCCC1[NH-] (stereo not given)	6	-6	0	.	.	12
COC(=O)C1=C(C)NC(=S)NC1c1ccc(N(CCCl)CCCl)cc1Cl (stereo not given)	.	.	-51	.	.	.
O=C1NC(=O)C(=Cc2c(Cl)cccc2Cl)C(=O)N1	.	.	17	.	.	.
CC(CC(C)(C)N1CC1)=NNC(=O)Nc1cccc2ccccc12	.	.	28	.	.	.
CC1CCN(C(CC(=O)c2ccccc2)C(=O)c2ccccc2)CC1 (stereo not given)	.	.	113*	.	.	.
SMILES	tim23-1 inh	tim10-1 inh	PfHsp90 set2	SKKanGAS inh	Calb FLC	TIM10 inh
CCCCCCC(=O)N/N=C/c1c(O)n(CCCC)c(=S)[nH]c1=O	13	22	7	84*	-29	3
CCOC(=O)C(O)(c1ccc(N(C)C(=O)COc2ccccc2)cc1)C(F)(F)F (stereo not given)	14	18	-9	-2	-3	-2
CNc1cc(Cl)c2nonc2c1[N+](=O)[O-]	.	.	8	35	100*	.
CCCCCCCn1c(=O)c(C(=O)Nc2cnccn2)c(O)c2ccccc21	34	-25	30	60*	36	8
CC(=O)OC1CCC2(C)C(CCC3C4CC(N5CC5)C(C(C)=O)C4(C)CC(=O)C32)C1 (stereo not given)	.	.	2	.	.	.
CC[C@H](C)/C=C(C)/C=C/C1=CC2=C(Cl)C(=O)[C@@](C)(OC(C)=O)C(=O)C2=CO1	38	27	106*	6	1	10
Cc1ccc(-c2cc(-c3ccc(C)cc3)[n+](-c3ccc(C(=O)O)cc3)c(-c3ccc(C)cc3)c2)cc1	1	5	-5	0	-22	-2
CCCCC/C=C\C/C=C\C/C=C\C/C=C\CCCC(=O)Nc1ccc(O)cc1	.	.	.	107*	20	.
COc1ccc(N/N=C/c2c(O)n(-c3cccc(C)c3)c(=O)[nH]c2=O)cc1	-132	-52	6	-8	114*	-47
CCCC12CN3CC(CCC)(CN(C1)C3c1ccccn1)C2=O (stereo not given)	-2	19	.	75*	?	-5
O=C(c1ccccc1)C(CN1CCCC1)c1ccccc1 (stereo not given)	.	.	8	-10	93*	.
NCCc1c(Cc2ccccc2)[nH]c2ccccc12	13	7	.	-3	9	3
O=C1C2CCN(CC2)C1Cc1ccc(OCCOc2ccccc2)cc1 (stereo not given)	-6	-9	2	5	109*	1
COC(=O)C1=C(C(=O)OC)SC2(S1)C(C(=O)OC)=C(C(=O)OC)Sc1c2ssc1=O	.	.	117*	.	.	.
c1ccc(CCn2nnnc2CN2CCC(n3nnc4ccccc43)CC2)cc1	20	32	43	-13	0	9
Nc1c2c(nc3sc4c(c13)CCCC4)CCCCC2	19	-12	12	0	7	4
Oc1cccc2cccnc12	.	.	.	94*	-3	.
CC(C)(O)C(=O)Nc1ccc([N+](=O)[O-])c(C(F)(F)F)c1	15	13	26	.	.	7
Nc1c(C(=O)NCC2CCCO2)c2nc3ccccc3nc2n1Cc1ccco1 (stereo not given)	14	0	-1	6	8	0
CC1CC2(C)C(=CC1=O)CCC1C3CCC(C)(O)C3(C)CC3OC312 (stereo not given)	.	.	4	.	.	.
Brc1ccc(-[n+]2c(-c3ccccc3)cc(-c3ccccc3)cc2-c2ccccc2)cc1	36	37	22	1	-11	35
C[n+]1c(-c2ccccc2)cc(CCCCc2cc(-c3ccccc3)[n+](C)c(-c3ccccc3)c2)cc1-c1ccccc1	-6	14	-5	.	111*	-9
CC(C)(C)c1ccc(CSc2cnn(C(C)(C)C)c(=O)c2Cl)cc1	0	-8	17	59*	84*	8
CCCCn1c(=O)c(C(=O)Nc2nnc(C(C)C)s2)c(O)c2ccccc21	0	-1	.	95*	23	5
O=c1[nH]c(=S)n(CCC2=CCCCC2)c(O)c1C=NCc1cccnc1	15	29	-4	-7	-15	12
CCCCCCn1c(=O)c(C(=O)Nc2ncccc2C)c(O)c2ccccc21	-4	-15	12	94*	3	-29
